From the supplement of paper PMC12494721
Where a name gives a salt, the structure may show the parent alone.

What follows are compounds tested on Escherichia coli IAI1 (assay: fold change of Cadaverine concentration vs plate DMSO controls (fold change (ratio)); higher = more amine produced, active = hit call of the paper (significant change in both replicates, either direction)). Conditions: incubation time: 27 h, anaerobic, 37 °C;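 for the amine columns active = adjusted P below 0.05 in both replicates with a change the same way and a mean fold change under 0.8 or over 1.25; inactive = the rest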.
Procedure, shortened: (§1)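 Amine values are fold changes relative to DMSO-only wells on the same plate. They derive from 27 h, 37 °C anaerobic mGAM cultures of four gut bacterial strains in 80 µL wells, dosed at 20 µM final, or 50 µM final for sweeteners. Extraction of the whole culture, LC–triple-quadrupole MS in dynamic MRM mode, external calibration curves and within-batch drift correction were used, with 2 biological replicates averaged.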

| Structure (SMILES) | fold change of Cadaverine concentration |
| --- | --- |
| CC(C)CN(C[C@@H](O)[C@H](Cc1ccccc1)NC(=O)O[C@H]1CO[C@H]2OCC[C@H]21)S(=O)(=O)c1ccc(N)cc1 [Darunavir] (20 µM) | 1.05 (inactive) |
| CN1CCc2cccc3c2[C@H]1Cc1ccc(O)c(O)c1-3 [R(-) Apomorphine hydrochloride hemihydrate] (20 µM) | 1.04 (inactive) |
| CC(=O)OCC(=O)[C@@]1(O)[C@H](C)C[C@H]2[C@@H]3CCC4=CC(=O)C=C[C@]4(C)[C@@]3(F)[C@@H](O)C[C@@]21C [Dexamethasone acetate] (20 µM) | 1.02 (inactive) |
| CN(C)CCC(c1ccc(Br)cc1)c1ccccn1 (centres undefined) [Brompheniramine maleate] (20 µM) | 1.2 (inactive) |
| C#C[C@]1(O)CC[C@H]2[C@@H]3CCC4=C(CCC(=O)C4)[C@H]3CC[C@@]21C [Norethynodrel] (20 µM) | 0.979 (inactive) |
| CN1CCN(CCCN2c3ccccc3Sc3ccc(S(=O)(=O)N(C)C)cc32)CC1 [Thioproperazine dimesylate] (20 µM) | 0.99 (inactive) |
| CCN1/C(=C/C=C/C=C/c2sc3ccccc3[n+]2CC)Sc2ccccc21 [Dithiazanine iodide] (20 µM) | 1.07 (inactive) |
| O=C(O)/C=C/c1ccc(Cn2ccnc2)cc1 [Ozagrel hydrochloride] (20 µM) | 1.01 (inactive) |
| C=CCOc1ccc(CC(=O)O)cc1Cl [Alclofenac] (20 µM) | 0.97 (inactive) |
| CCCCc1nc(Cl)c(CO)n1Cc1ccc(-c2ccccc2-c2nnn[nH]2)cc1 [Losartan] (20 µM) | 0.99 (inactive) |

Each compound was assayed on Klebsiella aerogenes DSM 30053 in the same assay as above. Conditions: incubation time: 27 h, anaerobic, 37 °C.
Procedure, shortened: as §1

| Structure (SMILES) | fold change of Cadaverine concentration |
| --- | --- |
| CC(C)COCC(CN(Cc1ccccc1)c1ccccc1)N1CCCC1 (centres undefined) [Bepridil hydrochloride] (20 µM) | 1.01 (inactive) |
| C[C@@H]1C[C@H]2[C@@H]3CCC4=CC(=O)C=C[C@]4(C)[C@@]3(Cl)[C@@H](O)C[C@]2(C)[C@@]1(OC(=O)c1ccco1)C(=O)CCl [Mometasone furoate] (20 µM) | 1.03 (inactive) |
| c1ccc(-c2ccc(C(c3ccccc3)n3ccnc3)cc2)cc1 (centres undefined) [Bifonazole] (20 µM) | 1 (inactive) |
| Cc1ncc([N+](=O)[O-])n1CC(C)O (centres undefined) [Secnidazole] (20 µM) | 1.02 (inactive) |
| CC(=O)[C@H]1CC[C@H]2[C@@H]3C[C@H](C)C4=CC(=O)CC[C@]4(C)[C@H]3[C@@H](O)C[C@]12C [Medrysone] (20 µM) | 0.996 (inactive) |
| Cc1ccc(C(=O)c2ccc(CC(=O)O)n2C)cc1 [Tolmetin sodium salt dihydrate] (20 µM) | 1 (inactive) |
| COCCOC(=O)C1=C(C)NC(C)=C(C(=O)OC(C)C)C1c1cccc([N+](=O)[O-])c1 (centres undefined) [Nimodipine] (20 µM) | 1.01 (inactive) |
| CCCCCCCCCCCCCCCCCCCCCC(=O)Nc1ccn([C@@H]2O[C@H](CO)[C@@H](O)[C@@H]2O)c(=O)n1 [Enocitabine] (20 µM) | 1.02 (inactive) |
| CCN(CCCc1ccccc1)CCCc1ccccc1 [Alverine citrate salt] (20 µM) | 1.02 (inactive) |
| CN(C)CCCC1(c2ccc(F)cc2)OCc2cc(C#N)ccc21 (centres undefined) [Citalopram hydrobromide] (20 µM) | 1.01 (inactive) |
| O=C1Nc2ccc(Cl)cc2[C@@](C#CC2CC2)(C(F)(F)F)O1 [Efavirenz] (20 µM) | 0.997 (inactive) |
| O=C1NS(=O)(=O)c2ccccc21 [Saccharin] (50 µM) | 0.996 (inactive) |
| O=C(O)CCCC[C@@H]1SC[C@@H]2NC(=O)N[C@@H]21 [Biotin] (20 µM) | 0.997 (inactive) |
| CC(C)(C(=O)O)c1ccc(C(O)CCCN2CCC(C(O)(c3ccccc3)c3ccccc3)CC2)cc1 (centres undefined) [Fexofenadine hydrochloride] (20 µM) | 1.01 (inactive) |
| CC(C)[C@H]1CC[C@H](C(=O)N[C@H](Cc2ccccc2)C(=O)O)CC1 [Nateglinide] (20 µM) | 1 (inactive) |
| COc1ccc(CNc2nc(N3CCC[C@H]3CO)ncc2C(=O)NCc2ncccn2)cc1Cl [Avanafil] (20 µM) | 0.991 (inactive) |
| C#CCN(C)CCCOc1ccc(Cl)cc1Cl [Clorgyline hydrochloride] (20 µM) | 0.991 (inactive) |
| Cc1cc(-c2ccccc2)nnc1NCCN1CCOCC1 [Minaprine dihydrochloride] (20 µM) | 1 (inactive) |
| c1ccc(CNc2ncnc3nc[nH]c23)cc1 [Aminopurine, 6-benzyl] (20 µM) | 1 (inactive) |
| COc1cccc(N(C)C(=S)Oc2ccc3c(c2)CCCC3)n1 [Liranaftate] (20 µM) | 1.07 (inactive) |

| Structure (SMILES) | fold change of Cadaverine concentration |
| --- | --- |
| C=CCOc1ccccc1OCC(O)CNC(C)C (centres undefined) [Oxprenolol hydrochloride] (20 µM) | 0.988 (inactive) |
| C[C@@H](O[C@H]1OCCN(Cc2n[nH]c(=O)[nH]2)[C@H]1c1ccc(F)cc1)c1cc(C(F)(F)F)cc(C(F)(F)F)c1 [Aprepitant] (20 µM) | 0.993 (inactive) |
| CCOc1ccc(Cc2nccc3cc(OCC)c(OCC)cc23)cc1OCC [Ethaverine hydrochloride] (20 µM) | 0.982 (inactive) |
| O=C(CCCCC(=O)Nc1c(I)cc(I)c(C(=O)O)c1I)Nc1c(I)cc(I)c(C(=O)O)c1I [Iodipamide] (20 µM) | 0.989 (inactive) |
| NC(=O)c1cnccn1 [Pyrazinamide] (20 µM) | 1.01 (inactive) |
| CCN(CC)CCOC(=O)c1ccc(N)cc1 [Procaine hydrochloride] (20 µM) | 1.01 (inactive) |
| CCCCC(CC)CNC(=N)NC(=N)NCCCCCCNC(=N)NC(=N)NCC(CC)CCCC (centres undefined) [Alexidine dihydrochloride] (20 µM) | 0.999 (inactive) |
| Cc1onc(-c2ccccc2)c1C(=O)N[C@@H]1C(=O)N2[C@@H]1SC(C)(C)[C@@H]2C(=O)O [Oxacillin sodium] (20 µM) | 0.984 (inactive) |
| CC(=O)N[C@@H](CC(C)C)C(=O)O [N-Acetyl-L-leucine] (20 µM) | 1.03 (inactive) |
| CC(C)CN(C[C@@H](O)[C@H](Cc1ccccc1)NC(=O)O[C@H]1CO[C@H]2OCC[C@H]21)S(=O)(=O)c1ccc(N)cc1 [Darunavir] (20 µM) | 0.996 (inactive) |
| CN1CCc2cccc3c2[C@H]1Cc1ccc(O)c(O)c1-3 [R(-) Apomorphine hydrochloride hemihydrate] (20 µM) | 0.992 (inactive) |
| CC(=O)OCC(=O)[C@@]1(O)[C@H](C)C[C@H]2[C@@H]3CCC4=CC(=O)C=C[C@]4(C)[C@@]3(F)[C@@H](O)C[C@@]21C [Dexamethasone acetate] (20 µM) | 0.983 (inactive) |
| CN(C)CCC(c1ccc(Br)cc1)c1ccccn1 (centres undefined) [Brompheniramine maleate] (20 µM) | 1.03 (inactive) |
| C#C[C@]1(O)CC[C@H]2[C@@H]3CCC4=C(CCC(=O)C4)[C@H]3CC[C@@]21C [Norethynodrel] (20 µM) | 1.01 (inactive) |
| CN1CCN(CCCN2c3ccccc3Sc3ccc(S(=O)(=O)N(C)C)cc32)CC1 [Thioproperazine dimesylate] (20 µM) | 1.01 (inactive) |
| CCN1/C(=C/C=C/C=C/c2sc3ccccc3[n+]2CC)Sc2ccccc21 [Dithiazanine iodide] (20 µM) | 0.995 (inactive) |
| O=C(O)/C=C/c1ccc(Cn2ccnc2)cc1 [Ozagrel hydrochloride] (20 µM) | 0.986 (inactive) |
| C=CCOc1ccc(CC(=O)O)cc1Cl [Alclofenac] (20 µM) | 0.991 (inactive) |
| CCCCc1nc(Cl)c(CO)n1Cc1ccc(-c2ccccc2-c2nnn[nH]2)cc1 [Losartan] (20 µM) | 1 (inactive) |
